Results filed as inconclusive are left out. Where a call stands in place of a potency, no number is given. Activity calls are given as the source filed them. Calls follow the shape of the dose curve; as a rule, active = well fitted inhibition curve with a large enough effect; inconclusive = small, poorly fitted or top-dose-only effect; inactive = flat fitted curve, though single readings scatter.
How the values were obtained:
Assay in all cases: qHTS profiling for inhibitors of Plasmodium falciparum proliferation (AID 504749); also: nearly all actives have a fitted effect of over 60% in size
Conditions in all cases: P. falciparum in erythrocytes, SYBR Green DNA, 72 h; series mostly up to 28.7 µM
AA1029 = system: AA1029
In short: (§1)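 In a 72 h erythrocytic culture (37 C, humidified, 5% CO2) at 2.5% hematocrit and 0.3% starting parasitemia, compounds were tested; SYBR Green I in detergent lysis buffer stained parasite DNA overnight.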

AS120 = system: AS120
In short: as §1

ATS189 = system: ATS189
In short: as §1

ATS95 = system: ATS95
In short: as §1

C2A = system: C2A
In short: as §1

CP185 = system: CP185
In short: as §1

CP191 = system: CP191
In short: as §1

CP192 = system: CP192
In short: as §1

CP194 = system: CP194
In short: as §1

CP201 = system: CP201
In short: as §1
Potency is read from the fitted curve at half-maximal effect.

| Structure (SMILES) | Potency (AA1029) | Potency (AS120) | Potency (ATS189) | Potency (ATS95) | Potency (C2A) | Potency (CP185) | Potency (CP191) | Potency (CP192) | Potency (CP194) | Potency (CP201) |
| --- | --- | --- | --- | --- | --- | --- | --- | --- | --- | --- |
| Oc1cc(Cl)c(Cl)cc1Cl | inactive | inactive | inactive | inactive | inactive | inactive | inactive | inactive | inactive | inactive |
| CCCC(C)C1(CC)C(=O)NC(=O)NC1=O (stereo unspecified) | inactive | inactive | inactive | inactive | inactive | inactive | inactive | inactive | inactive | inactive |
| O=S(=O)(O)c1cc(O)ccc1O | inactive | inactive | inactive | inactive | inactive | inactive | inactive | inactive | inactive | inactive |
| CCC1(CC)C(=O)NC(=O)N(C)C1=O | inactive | inactive | inactive | inactive | inactive | inactive | inactive | inactive | inactive | inactive |
| CCC(=O)O[C@@](Cc1ccccc1)(c1ccccc1)[C@@H](C)CN(C)C | inactive | inactive | inactive | inactive | inactive | inactive | inactive | inactive | inactive | inactive |
| CCCCNCC(O)c1ccc(O)cc1 (stereo unspecified) | inactive | inactive | inactive | inactive | inactive | inactive | inactive | inactive | inactive | inactive |
| CC(N)Cc1ccc(O)cc1 (stereo unspecified) | inactive | inactive | inactive | inactive | inactive | inactive | inactive | inactive | inactive | inactive |
| CCCC(C)(COC(N)=O)COC(=O)NC1CC1 (stereo unspecified) | inactive | inactive | inactive | inactive | inactive | inactive | inactive | inactive | inactive | inactive |
| ClC1C(Cl)C(Cl)C(Cl)C(Cl)C1Cl (stereo unspecified) | inactive | inactive | inactive | inactive | inactive | inactive | inactive | inactive | inactive | inactive |
| C[C@H]1CC[C@@H]2[C@@H](C)[C@H]3[C@H](C[C@H]4[C@@H]5CC=C6CC(O[C@@H]7O[C@H](CO)[C@H](O)[C@H](O[C@@H]8O[C@H](CO)[C@@H](O)[C@H](O)[C@H]8O)[C@H]7O[C@H]7O[C@@H](C)[C@H](O)[C@@H](O)[C@H]7O)CC[C@]6(C)[C@H]5CC[C@]34C)N2C1 (stereo partly specified) | inactive | inactive | inactive | inactive | inactive | inactive | inactive | inactive | inactive | inactive |
| CC(C)(O)C1C2OC(=O)C1C1(O)CC3OC34C(=O)OC2C14C (stereo unspecified) | inactive | inactive | inactive | inactive | inactive | inactive | inactive | inactive | inactive | inactive |
| CCCCCCCCCC(=O)O[C@H]1CC[C@H]2[C@@H]3CCC4=CC(=O)CC[C@]4(C)[C@H]3CC[C@]12C | inactive | inactive | inactive | inactive | inactive | inactive | inactive | inactive | inactive | inactive |
| C=CCN(C1=NCCN1)c1c(Cl)cccc1Cl | inactive | inactive | inactive | inactive | inactive | inactive | inactive | inactive | inactive | inactive |
| CCC(N)Cc1c[nH]c2ccccc12 (stereo unspecified) | inactive | inactive | inactive | inactive | inactive | inactive | inactive | inactive | inactive | inactive |
| C=CCN1CCC23c4c5ccc(O)c4O[C@H]2C(=O)CC[C@@]3(O)C1C5 (stereo partly specified) | inactive | inactive | inactive | inactive | inactive | inactive | inactive | inactive | inactive | inactive |
| NCC(O)c1cccc(O)c1 (stereo unspecified) | inactive | inactive | inactive | inactive | inactive | inactive | inactive | inactive | inactive | inactive |
| O=C1CCO1 | inactive | inactive | inactive | inactive | inactive | inactive | inactive | inactive | inactive | inactive |
| CC[N+](C)(CC)CCOC(=O)C(O)(c1ccccc1)c1ccccc1 | inactive | inactive | inactive | inactive | inactive | inactive | inactive | inactive | inactive | inactive |
| [O]=[Cr](=[O])([OH])[O][Cr](=[O])(=[O])[OH] | inactive | inactive | inactive | inactive | inactive | inactive | inactive | inactive | inactive | inactive |
| CCC(C)(S(=O)(=O)CC)S(=O)(=O)CC | inactive | inactive | inactive | inactive | inactive | inactive | inactive | inactive | inactive | inactive |
| O=CC=O | inactive | inactive | inactive | inactive | inactive | inactive | inactive | inactive | inactive | inactive |
| CCON=O | inactive | inactive | inactive | inactive | inactive | inactive | inactive | inactive | inactive | inactive |
| O=C(O)C(Cl)(Cl)Cl | inactive | inactive | inactive | inactive | inactive | inactive | inactive | inactive | inactive | inactive |
| CCNC(C)Cc1cccc(C(F)(F)F)c1 (stereo unspecified) | inactive | inactive | inactive | inactive | inactive | inactive | inactive | inactive | inactive | inactive |
| C[C@]12CCC(=O)C[C@@H]1CC[C@@H]1[C@@H]2CC[C@]2(C)[C@@H](O)CC[C@@H]12 | inactive | inactive | inactive | inactive | inactive | inactive | inactive | inactive | inactive | inactive |
| CCOC(=O)c1ccccc1C(=O)OCC | inactive | inactive | inactive | inactive | inactive | inactive | inactive | inactive | inactive | inactive |

| Structure (SMILES) | Potency (AA1029) | Potency (AS120) | Potency (ATS189) | Potency (ATS95) | Potency (C2A) | Potency (CP185) | Potency (CP191) | Potency (CP192) | Potency (CP194) | Potency (CP201) |
| --- | --- | --- | --- | --- | --- | --- | --- | --- | --- | --- |
| O=C(NCNC(=O)NC1C(=O)NC(=O)N1CO)NC1C(=O)NC(=O)N1CO (stereo unspecified) | inactive | inactive | inactive | inactive | inactive | inactive | inactive | inactive | inactive | inactive |
| O=[N+]([O-])c1ccc(F)c([N+](=O)[O-])c1 | inactive | inactive | inactive | inactive | inactive | inactive | inactive | inactive | inactive | inactive |
| S=C(S)N1CCNCC1 | inactive | inactive | inactive | inactive | inactive | inactive | inactive | inactive | inactive | inactive |
| c1csc(C2(N3CCCCC3)CCCCC2)c1 | inactive | inactive | inactive | inactive | inactive | inactive | inactive | inactive | inactive | inactive |
| Cc1sc2ccccc2c1CC1=NCCN1 | inactive | inactive | inactive | inactive | inactive | inactive |  | inactive | inactive | inactive |
| c1ccc(C2(N3CCCC3)CCCCC2)cc1 | 11.2 µM (active) | 11.2 µM (active) | inactive |  | inactive | 12.6 µM (active) | 11.2 µM (active) |  |  |  |
| CN1c2ccccc2C(NCCCCCCC(=O)O)c2ccc(Cl)cc2S1(=O)=O (stereo unspecified) | inactive | inactive | inactive | inactive | inactive | inactive | inactive | inactive | inactive | inactive |
| CN1C2CCC1CC(OC(c1ccccc1)c1ccc(Cl)cc1)C2 (stereo unspecified) | 11.2 µM (active) | 11.2 µM (active) | 10 µM (active) | 8.91 µM (active) | 11.2 µM (active) | 12.6 µM (active) | 4.47 µM (active) |  | 10.7 µM (active) |  |
| O=c1c2ccccc2[se]n1-c1ccccc1 | inactive |  |  | inactive | inactive |  |  | inactive |  | inactive |
| c1ccc2sc(SNC3CCCCC3)nc2c1 | inactive | inactive | inactive | inactive | inactive | inactive | inactive | inactive | inactive | inactive |
| F/C(COc1ccc2c(c1)[nH]c1ccccc12)=C1/CN2CCC1CC2 | 10 µM (active) | 4.47 µM (active) |  | 11.2 µM (active) |  |  | 11.2 µM (active) |  |  | inactive |
| O=C(NC(=O)c1c(F)cccc1F)Nc1ccc(Cl)c(Oc2ncc(C(F)(F)F)cc2Cl)c1 | inactive | inactive | inactive | inactive | inactive | inactive | inactive | inactive | inactive | inactive |
| CCOc1ccc2c3c1O[C@H]1[C@@H](O)C=C[C@H]4[C@@H](C2)N(C)CC[C@@]341 | inactive | inactive | inactive | inactive | inactive | inactive | inactive | inactive |  | inactive |
| CNC1(c2ccccc2Cl)CCCCC1=O (stereo unspecified) | inactive | inactive | inactive |  | inactive | inactive |  | inactive |  | inactive |
| CN1[C@@H]2CC[C@H]1CC(OC1c3ccccc3CCc3ccccc31)C2 (stereo partly specified) | 3.55 µM (active) | 3.55 µM (active) |  |  |  |  | 2.51 µM (active) | inactive |  | inactive |
| CCC1(c2ccccc2)C(=O)NC(=O)N(C(=O)c2ccccc2)C1=O (stereo unspecified) | inactive | inactive | inactive | inactive | inactive | inactive |  | inactive | inactive | inactive |
| CCC1(c2ccccc2)C(=O)NC(=O)NC1=O | inactive |  | inactive | inactive | inactive | inactive | inactive |  | inactive | inactive |
| [Cl-].[Cl-].[Hg+2] |  |  |  |  |  |  | inactive | inactive |  |  |
| O=C(CCl)c1ccc(Oc2ccc(C(=O)CCl)cc2)cc1 | inactive | inactive | inactive | inactive | inactive | inactive | inactive | inactive | inactive | inactive |
| CCCC(=O)OC(C(Cl)(Cl)Cl)P(=O)(OC)OC (stereo unspecified) | inactive | inactive | inactive |  | inactive | inactive | inactive | inactive | inactive | inactive |
| CCCCCCCCOC(=O)c1ccccc1C(=O)OCCCCCCCC | inactive | inactive | inactive | inactive | inactive | inactive | inactive | inactive | inactive | inactive |
| CC(=O)OO | inactive | inactive | inactive | inactive | inactive | inactive | inactive | inactive | inactive | inactive |
| COc1ccc2c3c1O[C@H]1C(=O)CC[C@H]4[C@@H](C2)N(C)CC[C@]314 | inactive | inactive | inactive | inactive | inactive | inactive | inactive | inactive | inactive | inactive |
| CC12NC(Cc3ccccc31)c1ccccc12 (stereo unspecified) | 11.2 µM (active) |  |  |  | inactive |  |  | inactive |  | inactive |
| CC(=O)OC1CN2CCC1CC2 (stereo unspecified) | inactive | inactive | inactive | inactive | inactive | inactive | inactive | inactive | inactive | inactive |

From PubChem BioAssay (NCATS)
